Bioassay records: PubChem BioAssay, National Center for Advancing Translational Sciences (NCATS)
A selection: hits, their analogues and other compounds. The true share with any hit is near 1.7%.
TrxR1 substrate: rat thioredoxin reductase 1 substrate activity; purified TrxR1 substrate turnover, NADPH consumption readout; 0.01% of 390,000 active; Potency, µM (top dose mostly 114 µM); O89049; also: nearly all actives have a fitted effect of over 50% in size
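Rat TrxR1, dispensed at 90 nM, was prereduced with 400 uM NADPH (final) for 5 min at ~22 deg C, then incubated with compound 15 min before 400 uM selenite. A first-read NADPH fluorescence drop versus no-compound background flagged substrates.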
12-LOX inh: inhibitors of human 12S-lipoxygenase ALOX12; P18054; Potency, µM (highest dose often 108 µM), most hits filed as inhibitors; 1.1% of 580,000 active; purified 12hLO, xylenol orange hydroperoxide absorbance
Target sequence (P18054 whole entry, looked up): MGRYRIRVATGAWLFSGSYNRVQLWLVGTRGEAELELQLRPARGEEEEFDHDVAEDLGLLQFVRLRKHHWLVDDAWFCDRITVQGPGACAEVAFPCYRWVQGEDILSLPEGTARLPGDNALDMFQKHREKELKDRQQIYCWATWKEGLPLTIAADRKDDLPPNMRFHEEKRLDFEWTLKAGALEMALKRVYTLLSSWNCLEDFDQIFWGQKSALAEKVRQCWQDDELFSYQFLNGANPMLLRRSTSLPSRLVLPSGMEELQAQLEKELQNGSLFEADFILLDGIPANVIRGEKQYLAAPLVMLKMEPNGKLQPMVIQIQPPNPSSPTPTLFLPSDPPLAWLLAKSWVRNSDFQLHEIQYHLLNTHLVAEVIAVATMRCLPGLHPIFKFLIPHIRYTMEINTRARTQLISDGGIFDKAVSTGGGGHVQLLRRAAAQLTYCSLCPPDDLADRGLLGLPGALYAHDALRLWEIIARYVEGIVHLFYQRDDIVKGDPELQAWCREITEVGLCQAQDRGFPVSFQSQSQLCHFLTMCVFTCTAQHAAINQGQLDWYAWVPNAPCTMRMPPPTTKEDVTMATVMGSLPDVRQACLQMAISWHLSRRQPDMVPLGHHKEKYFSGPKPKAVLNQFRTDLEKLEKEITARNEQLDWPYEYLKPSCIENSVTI
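Hydroperoxide product was detected by ferrous iron/xylenol orange as the 573 to 405 nm absorbance ratio. Arachidonic acid at 40 uM (final) was turned over for 30 min at room temperature by 150 nM human 12hLO, pH 7.0 Hepes buffer, after 15 min compound preincubation.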
IDH1 R132H inh: human IDH1 R132H inhibition; IDH1-R132H enzyme, NADPH consumption, diaphorase/resazurin fluorescence; Potency, µM (top dose mostly 76.6 µM), usual class: inhibitors; 0.093% of 390,000 active; AID 602179; also: nearly all actives have a fitted effect of over 65% in size
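IDH1-R132H (0.5 ug/mL dispensed) in pH 7.5 Tris buffer was preincubated 30 min with compound, then given a substrate mix of 0.016 mM NADPH and 2 mM alpha-KG for 80 min at room temperature; remaining NADPH was read by diaphorase/resazurin fluorescence.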
rTrxR1 inhibitor: inhibitors of rat thioredoxin reductase 1; O89049; 1% of 390,000 active; Potency, µM (doses to about 114 µM), hits mostly inhibitors; recombinant rTrxR1, NADPH fluorescence consumption, selenite substrate; also: nearly all actives have a fitted effect of over 65% in size
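Rat TrxR1 (90 nM in the dispensed reagent) was pre-reduced with 400 uM NADPH for 5 min at room temperature, then incubated with compound for 15 min. After 400 uM selenite was added, NADPH fluorescence (Ex 340/Em 450 nm) was followed for 8 min.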
Anesthetic bind: candidate novel general anesthetic via apoferritin binding; P02791; apoferritin/1-aminoanthracene competitive binding, fluorescence; Potency, µM (series often up to 77.5 µM), hits mostly inhibitors; 0.074% of 350,000 active; also: nearly all actives have a fitted effect of over 20% in size
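In PBS, apoferritin at 10 uM is loaded with 1-AMA from a 50% saturated solution. After 10 min of compound exposure at ambient temperature, reduced 535 nm fluorescence indicates probe displacement.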
GRP78 ERSR act: inducers of ER stress response in human glioma cells. U87-MG GRP78 promoter luciferase reporter, 16 h. Potency, µM, actives largely listed as activators. 0.02% of 420,000 active; also: series mostly up to about 76 µM; nearly all actives have a fitted effect of over 35% in size
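ERSR induction read as luciferase luminescence (Bright-Glo, 10 min at room temperature) in stably transfected human U87-MG glioma cells exposed to compounds for 16 h, using GRP78 as sensor.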
Numbers stand for hits; - = inactive; ? = inconclusive; . = not tested or not shown; ! = not confirmed by another sample; [ ] = remark or other dose. Calls follow the shape of the dose curve; as a rule, active = well fitted curve in the direction sought with a large enough effect; inconclusive = small, poorly fitted or top-dose-only effect, or another doubt; inactive = no such curve, though single readings can be large; an effect the other way counts as inactive or inconclusive.

SMILES | TrxR1 substrate | 12-LOX inh | IDH1 R132H inh | rTrxR1 inhibitor | Anesthetic bind | GRP78 ERSR act
CCOC(=O)C1CCCN(C(=O)C2COC3(CCCCC3)N2C(=O)c2cccc(Cl)c2)C1 (centres undefined) | . | - | . | . | . | .
CC(C)N(C)S(=O)(=O)c1cccc(C(=O)Nc2cccc3ncccc23)c1 | . | - | . | . | . | .
O=C1CC(NC(=O)C(F)(F)F)=NN1c1ccccc1 | - | - | - | - | - | -
O=C(NNC(=S)NC1CCCCC1)c1cccs1 | - | - | - | - | - | -
COCCN(C(=O)c1cc(-c2ccco2)nc2ccccc12)c1c(N)n(Cc2ccccc2)c(=O)[nH]c1=O | - | - | - | ? | . | -
COc1cc(/C=C/C(=O)Oc2ccc3ccc(=O)oc3c2)ccc1OS(=O)(=O)c1ccc(C)cc1 | . | - | . | . | . | .
O=C(Nc1cccc(-c2nc3ccccc3o2)c1)c1ccc(Cl)cc1 | . | - | . | . | . | .
COc1cccc(C(O)c2nc(C(=O)Nc3ccc4c(c3)NC(=O)CO4)c(C)o2)c1 (centres undefined) | . | - | . | . | . | .
Cc1ccc2nc(-c3ccc(C)o3)cc(C(=O)O)c2c1 | . | 5.01µM | . | . | . | .
Cc1cnc(CC2CCN(C(=O)C3CCC3)C2)n1C1CC1 (centres undefined) | . | - | . | . | . | .
Clc1ccc(N/N=C/c2cccc3ccccc23)cc1Cl | . | 5µM | . | . | . | .
CS(=O)(=O)n1nc(OC(=O)c2cc(Br)ccc2Cl)cc1N | - | - | - | 6.3µM | - | -
O=C(NC(=S)Nc1cccc(S(=O)(=O)NC2=NCCC2)c1)c1cc(-c2ccco2)nc2ccccc12 | - | - | - | 25.1µM | - | -
O=C(c1nc(-c2cccnc2)no1)N1CCN(c2ccccc2)CC1 | . | - | . | . | . | .
C=C(C)CN1CCN(C(C(=O)O)c2c(-c3ccccc3)[nH]c3ccccc23)CC1 (centres undefined) | . | - | . | . | . | .
CCOC(=O)c1c(C)c(CCC(=O)NCCN2CCN(CC)CC2)c(C)n1C | . | - | . | . | . | .
Cc1ccc(Nc2nc(-c3cccc(N4C(=O)c5ccccc5C4=O)c3)cs2)cc1 | . | 18µM | . | . | . | .
CC(C)CCNC(=O)c1ccc(CSCc2ccccc2Cl)o1 | . | - | . | . | . | .
O=C(Cc1cc(=O)[nH][nH]1)N/N=C/c1c(Cl)cccc1Cl | - | ? | - | 45µM | - | -
COc1ccc(-c2nn(-c3ccccc3)cc2C(=O)NCCN2CCOCC2)cc1 | . | - | . | . | . | .
Cc1ccc(-c2cc(C(=O)O)c3cc(Br)ccc3n2)o1 | - | 15.8µM | - | ? | - | -
C(=C\c1ccco1)/C=N/n1cnnc1 | - | - | - | 22µM | - | -
Cc1nnc(N2C(=O)C(O)=C(C(=O)c3ccco3)C2c2ccc(F)cc2)s1 (centres undefined) | - | ? | - | - | - | -
CCCc1noc(Cn2c(=O)c(C#N)cn(C3CC3)c2=O)n1 | . | - | . | . | . | .
COc1ccc(CNC(=O)CC[C@H]2CNC(=O)[C@@H]3[C@@H](CCN3Cc3ccc(C)cc3)N2C)cc1 | . | - | . | . | . | .
SMILES | TrxR1 substrate | 12-LOX inh | IDH1 R132H inh | rTrxR1 inhibitor | Anesthetic bind | GRP78 ERSR act
COC(=O)[C@]1(C)CCC[C@]2(C)C3C[C@@H]4C(C(C)C)=CC3(CCC21)[C@@H]1C(=O)CCC(=O)[C@H]41 (some centres undefined) | . | - | . | . | . | .
COc1ccc(Cl)cc1Nc1ccc2cc(S(=O)(=O)N3CCCCC3)ccc2n1 | - | 50.1µM | - | - | - | -
c1ccc(N2CCN(Cc3ccc4c(c3)OCO4)CC2)nc1 | - | ? | - | - | . | -
COc1ccc(Cl)cc1-c1n[nH]c(=S)n1Cc1ccccc1 | - | - | - | - | - | -
Cc1ccc(NC(=S)NCc2ccc(F)cc2)c(C)c1 | - | ? | - | - | - | -
CCOc1ccccc1CN1CCN(c2nccc(OC)n2)CC1CCO (centres undefined) | . | - | . | . | . | .
Cc1cccc(NC(=S)NC(=O)C2CC2)c1 | . | . | . | . | 22.4µM | .
COc1ccc(C2c3c(-c4c(C)cc(C)cc4O)n[nH]c3C(=O)N2Cc2ccco2)cc1 (centres undefined) | - | ? | . | - | ? | .
CCCCCCCCCCS(=O)(=O)N/N=C/c1ccc([N+](=O)[O-])cc1 | - | ? | - | - | 20µM | -
Cc1noc(C)c1-c1cc(NC2CCNCC2)ncn1 | . | 22µM | . | . | . | -
FC(F)(F)c1ccc(N2C3CCC2CN(Cc2ccc(-c4cccs4)cc2)C3)cc1 | . | - | . | . | . | .
COc1ccc(-c2nc(NC(=O)c3cc(OC)c(OC)c(OC)c3)sc2C)cc1 | . | 45µM | . | . | . | .
O=C(O)CCc1ccc(Cl)cc1Cl | . | - | . | . | . | .
CCOC(=O)C1=C(C)N(c2ccc(OC)cc2)C(=O)/C1=C\c1ccc(O)c(OCC)c1 | - | ? | - | 40µM | - | -
Nc1ccc(C(=O)OCC(=O)NC2CC2)cc1[N+](=O)[O-] | - | - | - | - | - | -
Cc1cccc(CNc2ccnc(-c3ccc(N(C)C)cc3)n2)c1 | . | - | . | . | - | -
CNC(C)C#Cc1c(-c2cc(OC)c(OC)c(OC)c2)noc1C (centres undefined) | - | - | - | 71µM! | - | -
Cc1ccc2c(c1)N(C(=O)CSc1nncn1C)C(C)(C)c1ssc(=S)c1-2 | - | 35µM | - | - | ? | -
CCn1cc(C(=O)NC(=S)Nc2ccccc2[N+](=O)[O-])cn1 | - | ? | - | - | ? | -
COC(=O)[C@H]1[C@H](CO)[C@H]2Cn3c(ccc(Br)c3=O)[C@H]2N1C(=O)c1ccccn1 | . | 0.794µM | . | . | . | .
COC(=O)c1nnn(CC(=O)Nc2ccc(C)cc2)c1C(=O)OC | . | - | . | . | . | .
CCOc1cc(CNc2ccc(O)cc2)cc(Br)c1OCc1ccccc1F | - | . | - | ? | - | ?
O=C(NCC1(COc2cccnc2)C[C@@H](O)[C@@H](O)C1)c1cnccn1 (some centres undefined) | . | - | . | . | . | .
S=c1nc(-c2ccccc2Br)[nH][nH]1 | - | 25µM | - | - | - | -
COc1ccc(-c2nc3cc(NC(=O)CC(C)C)ccc3o2)cc1Cl | . | - | . | . | . | .
SMILES | TrxR1 substrate | 12-LOX inh | IDH1 R132H inh | rTrxR1 inhibitor | Anesthetic bind | GRP78 ERSR act
O=C1NC(=S)/C(=C\c2ccc(-c3ccccc3Cl)o2)S1 | -[11.4 µM] | 35µM | - | -[11.4 µM] | ? | -
Cc1ccc(-c2cc(C(=O)OCC(=O)N(C)c3c(N)n(Cc4ccccc4)c(=O)[nH]c3=O)c3ccccc3n2)o1 | - | 7.08µM | - | ? | . | -
Cc1nnc(Sc2cc(NCCO)c([N+](=O)[O-])c3nonc23)s1 | - | ? | - | 0.32µM | - | -
COc1ccc(-c2sc3ccc(N4CCOCC4)cc3c2C#CCO)cc1 | - | 20µM | - | - | . | -
CN1CC(=O)N(C2CCNCC2)Cc2c1ncnc2N(C)Cc1ccc(F)cc1 | . | 8.9µM | . | . | . | .
O=c1[nH]c(=S)[nH]c2c1C(c1ccc(Br)cc1)c1c([nH]c(=S)[nH]c1=O)O2 | - | 5µM | - | ? | - | -
CC(c1ccccc1)C1CC(=O)N(CC(=O)O)C1=O (centres undefined) | - | - | - | - | - | -
Cc1ccc(-c2cc(C(=O)N3CCCCC3)c3cc(Br)ccc3n2)o1 | . | 8.91µM | . | . | . | .
